Vc quorum ag-1 = inducers of Vibrio cholerae quorum light production without autoinducers, primary screen, BH1578 luxS cqsA deficient, single point | V. cholerae BH1578 lux reporter, luminescence, 6 h | activation, % at 18.7 µM | actives 0.16% (n = 350,000); in the data active means activation mostly above about 9.7%, no sharp cut-off
RN4220 kill = growth inhibition of S. aureus RN4220, primary screen, OD600. inhibition, % (test concentration not listed). AID 1259311, 2017. actives 0.33% (n = 330,000). 16 h; in the data active means inhibition above about 85%;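 further: plate controls were untreated cells for no effect and reference antibiotic for full effect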
Mtb betalactam = beta-lactam sensitization of Mtb H37Rv, H37Rv; AID 434955, 2010; M. tuberculosis H37Rv growth with meropenem, percent inhibition; actives 0.27% (n = 330,000); inhibition, % at 25 µM;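 further: growth measured after seven days incubation then overnight dye step; 0% = bacteria only wells and 100% = bacteria with antibiotic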
Sa ugtP lethal = growth inhibition of ugtP-null S. aureus, primary screen, RN4220 ugtP deletion, OD600; growth inhibition, % (test concentration not listed); actives 0.54% (n = 330,000); AID 1259309, 2017; 16 h; in the data active means growth inhibition above about 68%;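 further: plate controls were untreated wells for no effect and antibiotic for full effect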
PfHsp40 rescue = rescue of yeast from PfHsp40 toxicity, primary screen, S. cerevisiae, ATP luminescence; S. cerevisiae expressing PfHsp40, growth rescue; growth rescue, % at 12.5 µM; actives 0.68% (n = 340,000); AID 504582, 2011; in the data active means growth rescue above about 28%, passing the limit was not always enough;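 further: yeast W303a lacking pdr1 and pdr3 grown in galactose medium; growth measured after three days at 30 °C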
Vc quorum ag-2 = V. cholerae lux activation without autoinducers – BH1578 luxS cqsA deficient, cherry-pick, plate reader, dose response; activation, % at 50 µM; 620 tested, under 10 active; shares compounds with Vc quorum ag-1; V. cholerae BH1578 lux reporter, luminescence, 6 h; AID 602243, 2012
HeLa tox = HeLa cell cytotoxicity, dose response, cytotoxicity control, 24 h, dry powder | 25 tested, under 10 active | shares compounds with Vc quorum ag-1 | HeLa viability, CellTiter-Glo ATP luminescence | activity change, negative = cytotoxicity, % at 35 µM;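 active means signal drop with fitted half-maximal concentration at or below twice the highest valid dose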
Starred values were filed as active, the others as inactive; i = inactive; ? = inconclusive; . = no result shown; + = active, no number. In the library only some 1.2% were active in any assay of this set; here they are far more common. Unless noted, how the calls were made is not given here.

SMILES	Vc quorum ag-1	RN4220 kill	Mtb betalactam	Sa ugtP lethal	PfHsp40 rescue	Vc quorum ag-2	others
CCOC(=O)C1CCCN(C(=O)c2cc3c(OC)c(OC)c(OC)cc3[nH]2)C1 (stereo unspecified)	17*	4	-8	9	-1	0
COc1ccc(-n2c(COc3ccccc3)nnc2SCc2ccc(C#N)cc2)cc1	12	0	1	-8	0	0
CCOC(=O)CC1C(=O)NCCN1C(=O)c1cccc(C(F)(F)F)c1 (stereo unspecified)	17*	3	1	6	2	1
Cc1ccc(S(=O)(=O)N(C)c2ccc(OCC(=O)N3CCCCC3)cc2)cc1	12	5	3	-4	1	2
COc1cc(OC)c(OC)cc1CNC(C)C(O)c1ccccc1 (stereo unspecified)	18	1	-6	-4	-1	0
Cc1ccc2cc3c(NC(=O)c4ccco4)nn(C)c3nc2c1	.	.	11	.	0	.	HeLa tox=-1
COc1ccccc1NC(=O)COC(=O)c1oc2ccccc2c1C	26*	3	-3	-16	2	27	HeLa tox=-5
O=c1cc(CSc2ccccn2)c2ccccc2[nH]1	27*	31	0	-6	0	1
CCOc1ccc(CNc2nnnn2C)cc1	+	1	-1	3	-1	i
COc1ccccc1CCC(=O)Nc1cccc(S(=O)(=O)N2CCOCC2)c1	0	.	?	.	-1	.
CCOC1OC(C(=O)N2CCN(Cc3ccccc3)CC2)=CC(c2cn(C(C)=O)c3ccccc23)C1CCCO (stereo unspecified)	.	2	.	-1	.	.
O=C(NN=Cc1ccc(O)c([N+](=O)[O-])c1)c1ccncc1	.	5	.	1	.	.
COc1ccccc1NC(=O)COC(=O)c1cn(C)c2ccccc12	+	7	6	-9	1	268
CN(C)c1cc(Nc2ccc(O)cc2)c([N+](=O)[O-])c2nonc12	0	6	-6	11	-1	.
CCCCCCCCCCOC(=O)Cn1c(COc2ccccc2C)[n+](C)c2ccccc21	i	.	81	.	9	.
COc1ccc(OCCOC(=O)CCS(=O)(=O)c2ccc(C)cc2)cc1	12	1	3	10	-1	0
CC(C)[C@H](NC(=O)c1ccccc1F)C(=O)OCC(=O)NC1CC1	20*	-1	2	-1	0	0
CC(C)=CCc1c(O)cc(O)c2c(=O)c(O[C@@H]3O[C@@H](C)[C@H](O)[C@@H](O)[C@H]3O)c(-c3ccc(O)cc3)oc12	0	0	-8	7	4	.
O=c1c2cc(Br)ccc2nc(-c2cccc(C(F)(F)F)c2)n1O	18*	28	97	12	5	1
Cc1occc1-c1nnc(SCC(=O)NCc2cccs2)n1-c1ccc(F)cc1	14	2	9	7	1	0
Fc1ccc(C[n+]2csc3ccccc32)cc1	i	.	-5	.	0	.
CCCCOCC(O)CN1CCN(C(C)=O)CC1 (stereo unspecified)	12	2	-5	-7	0	2
COC(=O)c1ccc(C2C(C(C)=O)=C(O)C(=O)N2CCO)cc1 (stereo unspecified)	17*	5	-4	1	1	0
Cc1cc(C)n2nc(C(=O)NCc3ccccc3)cc2n1	-8	4	.	11	-2	.
CCOc1ccc2nc(SCC(=O)NC(=O)NCc3ccco3)[nH]c2c1	32*	-2	-8	-8	-1	0
SMILES	Vc quorum ag-1	RN4220 kill	Mtb betalactam	Sa ugtP lethal	PfHsp40 rescue	Vc quorum ag-2	others
Cc1cc(=O)[nH]c2cc(O)ccc12	i	2	93	3	-1	.
O=c1c2ccccc2nnn1CSc1nnc(-c2cccnc2)n1-c1ccccc1F	12	7	-21	9	0	0
Cc1ccccc1C(=O)Nc1cccc(N)c1	48*	0	-10	1	-1	3
NC(=O)c1cc(Br)cc(C2CCCCC2)c1O	.	-5	8	31	13	i
Cc1ccc(OCC(=O)NC2CCS(=O)(=O)C2)c([N+](=O)[O-])n1 (stereo unspecified)	12	2	3	4	1	0
O=C1NC(=S)SC1=Cc1cc(Br)ccc1O	.	31	.	39	3	.
CN(Cc1nc2ccccc2n1C)C(=O)c1ccco1	12	3	-3	7	3	0
CCC(C)Cn1c(S(=O)(=O)O)nc2ccccc21 (stereo unspecified)	24	-19	-4	-8	0	0
COc1cccc(C=CC(=O)Nc2ccc(OC)nc2)c1	.	0	.	-10	.	.
CC(C)NC(=O)N(C)CC1Oc2ccc(NC(=O)c3ccncc3)cc2C(=O)N(C(C)CO)CC1C (stereo unspecified)	.	9	.	-1	.	.
Cc1cccc(NC(=O)CSc2nc(=O)n(CCN3CCOCC3)c3c2CCCC3)c1C	2	2	-3	7	-1	0
Oc1ccc(C=NN(c2ccccc2)c2ccccc2)cc1O	.	13	.	1	.	.
C=CCn1c(O)c(C2=c3ccccc3=NC2=O)sc1=Nc1nccs1	.	4	.	5	.	.
COCCNC(=O)CN1CCN(C(c2ccccc2)c2ccccc2)CC1	12	2	1	6	-1	0
COc1ccc(C=NNC(=O)CCC(=O)Nc2ccccc2)cc1OC	.	-2	.	10	.	.
O=C(Nc1nnc(-c2ccc(Br)cc2)o1)c1cccc(N2C(=O)CCC2=O)c1	14	37	36	15	0	0
COCC=CC1=CC2=CC(=O)C(C)(OC(=O)c3cnc4ccccc4n3)C(=O)C2=CN1CCN1CCOCC1 (stereo unspecified)	.	10	.	-3	.	.
Cn1cccc1C=NNC(=O)c1sc2cc(Cl)ccc2c1Cl	.	2	.	2	.	.
CCSc1nnc(NC(=O)c2ccc3ccccc3n2)s1	25	19	90	5	0	0
CC(C)(C)OC(=O)NCCCCC(NC(=O)c1[nH]cnc1C(=O)Nc1ccc(CNC(=O)OC(C)(C)C)cc1)C(=O)OC(C)(C)C (stereo unspecified)	.	5	.	-13	.	.
COc1ccc(Oc2c(-c3ccc(O)cc3O)n[nH]c2C)cc1	-1	0	2	-13	0	.
CC(NC(=O)CN1CCN(c2ccccc2F)CC1)c1ccccc1 (stereo unspecified)	27	3	1	4	0	1
COc1ccc(C=Nn2cncn2)cc1Cn1nc(C)c([N+](=O)[O-])c1C	.	2	.	-2	.	.
